GPR151 ag = activates the human receptor GPR151; Q8TDV0; PathHunter beta-arrestin GPR151 cells, luminescence; activation, % at 11.2 µM; 650,000 compounds, 1% hits; AID 1508602; in the data active = activation above about 4.9%;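 note: 0% = median of compound wells and 100% = cells with positive control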
MITF primary = blocks human microphthalmia-associated transcription factor; inhibition, % at 2.6 µM; 650,000 compounds, 0.91% hits; AlphaScreen MITF homodimerization, bead proximity signal; in the data active = inhibition above about 50%;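 note: 0% = vehicle wells with protein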
Target sequence (O75030 whole entry, looked up): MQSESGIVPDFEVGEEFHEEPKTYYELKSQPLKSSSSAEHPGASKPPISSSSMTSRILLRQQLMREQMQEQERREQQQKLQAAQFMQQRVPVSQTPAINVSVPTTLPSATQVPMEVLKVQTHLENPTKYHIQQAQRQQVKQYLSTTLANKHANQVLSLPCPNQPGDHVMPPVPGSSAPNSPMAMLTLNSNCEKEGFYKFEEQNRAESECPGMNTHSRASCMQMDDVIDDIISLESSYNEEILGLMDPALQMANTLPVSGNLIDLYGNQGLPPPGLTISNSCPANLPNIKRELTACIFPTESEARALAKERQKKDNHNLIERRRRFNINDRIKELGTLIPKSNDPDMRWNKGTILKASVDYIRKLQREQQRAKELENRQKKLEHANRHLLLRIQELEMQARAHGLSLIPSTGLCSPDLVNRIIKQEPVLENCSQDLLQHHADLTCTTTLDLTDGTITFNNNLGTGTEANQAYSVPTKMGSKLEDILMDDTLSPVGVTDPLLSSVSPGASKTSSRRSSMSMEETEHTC
FBW7 activator = activators of human E3 ligase FBW7; normalized activity (activation), % at 26.1 µM; 650,000 compounds, 0.13% hits; AlphaScreen FBW7–phospho-cyclin E peptide binding, activator screen; Q969H0; in the data active = normalized activity above about 1.9%;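 note: purified mutant Fbw7 with reduced substrate affinity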
TEAD-YAP inh = TEAD-YAP interaction inhibition; AID 1259422; inhibition, % at 9.12 µM; 640,000 compounds, 1.4% hits; HEK-TIYL cells, TEAD-Gal4/YAP UAS-luciferase luminescence; in the data active = inhibition above about 32%;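 note: 0% = median of test compound wells and 100% = reference inhibitor wells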
Numbers without * were called inactive; . = not tested or not shown; ! = a repeat was not active. Sampled rows, rich in hits. Any-hit rate of the full collection: about 3.5%.

SMILES	GPR151 ag	MITF primary	FBW7 activator	TEAD-YAP inh
FC(F)(F)c1cccc(CNc2nc(Oc3ccccc3)nc3c2ncn3-c2ccsc2)c1	1	-6	0	74*
CCn1c(SCC(=O)Nc2cccc(C(=O)O)c2)nnc1-c1cccc(C)c1	0	7	1	1
COc1ccccc1C1(C)C(=O)Nc2ccccc21 (stereo not drawn)	3	10	0	2
Cc1ncoc1C(=O)N1CCC(Oc2ccc(C(=O)NCCc3ccccc3)cc2)CC1	0	-2	0	50*
COc1ccc(-c2nc(-c3ccc(OC)c(OC)c3)no2)c(OC)c1	0	7	0	-44
Cc1cc(NC(=O)CCc2c(C)nn(C)c2C)no1	0	6	0	-2
O=C(Nc1ccc(Br)cc1)c1ccc(F)c(S(=O)(=O)N2CCCc3ccccc32)c1	-1	-6	0	46*
COc1cc(/C=N/n2cnnc2)ccc1OCc1cccc(C(=O)O)c1	-7	37	0	78*
CC1CCCCN1CCCNc1nc2ccccc2c2nc(-c3cccnc3)nn12 (stereo not drawn)	0	18	1	50*
COc1cc(CN2CCN(Cc3cccc(OC)c3OC)CC2)cc(OC)c1	0	27	-1	2
Cc1ccc(-c2nnc3n2N=C(c2ccc(O)c(O)c2)CS3)cc1	0	13	0	59*
COc1cc(C2C(C#N)=C(N)OC3=C2C(=O)CCC3)ccc1OCc1ccccc1F (stereo not drawn)	0	2	0	-35
Cc1ccc(C(=O)NNC(=S)NC(=O)C(C)(C)C)cc1Br	0	-14	0	-16
c1ccc(-c2cc(NCc3ccncc3)nc(-c3ccccn3)n2)cc1	0	19	-1	37*
Cc1cnc(Nc2cccc(N(C)C)c2)nc1Nc1ccc(N2CCOCC2)cc1	2	19	0	66*
COc1cccc(/C=N/NC(=O)c2cccc(N)c2)c1O	1	34	0	67*
Cc1cc(NC(=O)CSc2nc3ccccc3c(=O)n2CCCC(=O)NCc2ccccc2Cl)no1	0	-9	0	5
Cc1cccc(CNC(=O)C2CC23CCN(C(=O)c2cc(-c4ccccc4)no2)CC3)n1 (stereo not drawn)	3	3	0	9
NC(=O)CSc1nnc(-c2ccncc2)n1-c1cccc(C(F)(F)F)c1	-1	-7	2.6*	-8
CCN(CC)c1ccc(/C=N/N=C(N)N)c(O)c1	3	13	0	50*
S=c1nc(-c2cccc(Br)c2)[nH][nH]1	3	14	0	0
CCOc1cc(C2C(C(=O)OC)=CN(Cc3ccc(OC)c(OC)c3)C=C2C(=O)OC)ccc1O	0	13	1	48*
Cc1ccnc2nc(C(=O)OCC(=O)Nc3ccc(OC(F)F)cc3)nn12	0	6	0	12
O=C(NCCOc1ccccc1)c1cccc(Nc2ccncc2)n1	1	-8	0	-8
Cc1cc(I)cnc1NC(=O)c1ccccc1[N+](=O)[O-]	0	7	0	58*
SMILES	GPR151 ag	MITF primary	FBW7 activator	TEAD-YAP inh
CCN(Cc1ccccc1)C(=O)COc1ccccc1	-1	11	1	9
NNc1nncc2ccccc12	-1	5	1	37*!
CN1CCN(c2ccc(NC(=O)COc3ccc(Cl)cc3)cc2)CC1	0	7	0	-1
CC(=O)OC[C@H]1O[C@H](C/C=N/O[C@@H](C)c2cn([C@H](CO)Cc3ccccc3)nn2)C=C[C@@H]1OC(C)=O	1	15	0	.
COc1ccc(C(=O)N/N=C(\C)CC(=O)Nc2ccccc2Br)cc1OC	-2	-12	0	41*
O=C(CCC(=O)Nc1cccc(Cl)c1)N/N=C/c1ccccc1O	0	56*	0	7
COc1ccc(-c2ocnc2C(=O)NCCN2CCCCCC2)cc1OC	1	14	0	3
COC(=O)C1=C(C)N=c2s/c(=C\c3ccc(OC(C)=O)cc3)c(=O)n2C1c1cccs1 (stereo not drawn)	-1	-2	0	-2
COc1ccccc1C(=O)OCC(=O)c1ccc([N+](=O)[O-])cc1	-1	6	0	-7
CCn1c(C(=O)O)c(CC(=O)N2CCC(C(N)=O)(N3CCCCC3)CC2)c2ccccc21	0	-1	0	-16
CNC1=C(N2CCCCC2)C(=O)c2ccccc2C1=O	-3	13	1	94*
CC(=O)NC(CC(=O)OCC(=O)Nc1ccc(F)c([N+](=O)[O-])c1)c1ccccc1 (stereo not drawn)	1	2	0	1
COc1ccc(NC(=O)/C(C#N)=C\c2ccccc2O)cc1	-3	19	0	40*

Assay outcomes as filed in PubChem BioAssay.
